# Assay results taken from the supplement of paper PMC13380429.
# Tested on: Vero E6 infected with SARS-CoV-2
# Assay: inhibition of SARS-CoV-2 cytopathic effect; higher = more antiviral protection, active = above 15
# Conditions: 1 nM; 48 h
row,SMILES,inhibition of SARS-CoV-2 cytopathic effect
1,COc1cc(OCc2cccc(-c3ccccc3)c2C)cc(OC)c1CN1CCCC[C@H]1C(=O)O [PD1-PDL-inhibitor-1],-2.92% (inactive)
2,N#CCC(=O)c1ccccc1,4.1% (inactive)
3,CC(C)(C)C(=O)C(Oc1ccc(Cl)cc1)n1ccnc1 (stereo not given) [climbazole],-1.08% (inactive)
4,CCCC[C@H](NC(=O)[C@@H]1[C@@H]2[C@H](CN1C(=O)[C@@H](NC(=O)NC1(CS(=O)(=O)C(C)(C)C)CCCCC1)C(C)(C)C)C2(C)C)C(=O)C(=O)NC1CC1 [narlaprevir],0.96% (inactive)
5,CNC1CCCN(c2c(F)cc3c(=O)c(C(=O)O)cn(C4CC4)c3c2OC)C1 (stereo not given) [balofloxacin],-2.96% (inactive)
6,C[C@]12CCC(=O)C=C1CC[C@@H]1[C@@H]2CC[C@@]2(C)[C@H]1CC[C@]2(O)C(=O)CO [cortodoxone],-0.53% (inactive)
7,O=C1N=C2SCCN2C(=O)C1Cc1ccc(Cl)cc1 (stereo not given) [nuclomedone],-1.33% (inactive)
8,Cc1ccccc1NC(=N)Nc1ccccc1C [ditolylguanidine],1.39% (inactive)
9,CS(=O)(=O)c1cccc(CNc2nc(Nc3ccc4c(c3)CCC(=O)N4)ncc2C(F)(F)F)c1,-1.14% (inactive)
10,O=C(Nc1ccc(S(=O)(=O)Nc2nccs2)cc1)C(c1ccccc1)c1ccccc1,-0.78% (inactive)
11,OC[C@H]1O[C@@H](Oc2ccc(O)cc2)[C@H](O)[C@@H](O)[C@@H]1O [arbutin],-0.81% (inactive)
12,CN[C@H](CC(C)C)C(=O)N[C@H]1C(=O)N[C@@H](CC(N)=O)C(=O)N[C@H]2C(=O)N[C@H]3C(=O)N[C@H](C(=O)N[C@H](C(=O)O)c4cc(O)cc(O)c4-c4cc3ccc4O)[C@H](O)c3ccc(c(Cl)c3)Oc3cc2cc(c3O[C@@H]2O[C@H](CO)[C@@H](O)[C@H](O)[C@H]2O[C@H]2C[C@](C)(N)[C@H](O)[C@H](C)O2)Oc2ccc(cc2Cl)[C@H]1O,0.55% (inactive)
13,CN1CCC(c2c[nH]c3ccc(O)cc23)CC1,-0.56% (inactive)
14,O=C(NCc1ccccc1)OCCO [buramate],-3.11% (inactive)
15,CCCN(C/C=C/I)[C@H]1CCc2ccc(O)cc2C1 [7-hydroxy-PIPAT],-0.76% (inactive)
16,CN1CC[C@H](c2c(O)cc(O)c3c(=O)cc(-c4ccccc4Cl)oc23)[C@H](O)C1 [alvocidib],2.38% (inactive)
17,COc1ccc(-c2nc(-c3ccc(-c4cccc(Cl)c4)o3)[nH]c2-c2ccc(OC)cc2)cc1 [neurodazine],0.83% (inactive)
18,Cc1ccc(C(C)C)c(O)c1 [thymol],2.55% (inactive)
19,CCCC(=O)Nc1cccc(NC(=O)c2ccccc2Br)c1,1.03% (inactive)
20,O/N=C/c1cc[n+](COC[n+]2ccc(/C=N/O)cc2)cc1 [obidoxime],1.54% (inactive)

row,SMILES,inhibition of SARS-CoV-2 cytopathic effect
1,O=C(Nc1cccc2c(=O)cc(-c3nnn[nH]3)oc12)c1ccc(OCCCCc2ccccc2)cc1 [pranlukast],-0.09% (inactive)
2,c1cnc(NCc2ccc(CNc3ncccn3)cc2)nc1,-2.38% (inactive)
3,COc1ccc(-c2nc(C(=O)N3CCN(C)CC3)sc2-c2ccc(OC)cc2)cc1,-2.34% (inactive)
4,N#Cc1ccnc(N2C(=O)CC[C@H]2C(=O)N(c2cncc(F)c2)[C@H](C(=O)NC2CC(F)(F)C2)c2ccccc2Cl)c1 [ivosidenib],-0.33% (inactive)
5,COc1cc2nccc(Oc3ccc(NC(=O)Nc4ccc(F)cc4F)c(F)c3)c2cc1OC,-0.54% (inactive)
6,O=C1c2ccccc2-c2n[nH]c3cccc1c23 [pyrazolanthrone],-4.36% (inactive)
7,COc1ccc(Br)cc1S(=O)(=O)NC(=O)/C=C/c1ccccc1Cc1ccc2ccccc2c1,1.22% (inactive)
8,O=C(NCc1ccc2c(c1)OCO2)c1c(Cl)cccc1Cl [alda-1],-2.37% (inactive)
9,CC(C)n1cnc2c(C(=O)N[C@H]3CN4CCC3CC4)cc(Cl)cc21,-1.27% (inactive)
10,Nc1cc(C(F)(F)F)c(-c2nc(N3CCOCC3)nc(N3CCOCC3)n2)cn1,-0.85% (inactive)
11,Cc1ccc(NC(=O)C2(c3ccc4c(c3)OC(F)(F)O4)CC2)nc1-c1cccc(C(=O)O)c1 [lumacaftor],2.48% (inactive)
12,OCCCNc1ccccc1 [3-anilinopropan-1-ol],-0.17% (inactive)
13,CC(C)(C)[C@H]1CC[C@H](CC2=C(O)C(=O)c3ccccc3C2=O)CC1 [buparvaquone],1.01% (inactive)
14,CN(C)CCn1cc(S(=O)(=O)c2cccc(F)c2)c2cccnc21,5.3% (inactive)
15,COCCc1ccc(OCC(O)CNC(C)C)cc1 (stereo not given) [metoprolol],2% (inactive)
16,CNC(=O)[C@H]1O[C@@H](n2cnc3c(NCc4cccc(I)c4)ncnc32)[C@H](O)[C@@H]1O,0.17% (inactive)
17,O=C(c1ccc(Nc2nccc(-c3cc4ccccc4s3)n2)cc1)N1CCC(N2CCCC2)CC1,2.48% (inactive)
18,O=C(O)CCNc1cc(N2CCc3ccccc3CC2)nc(-c2cccnc2)n1,0.26% (inactive)
19,COc1ccc2c(c1)[C@]13CCCC[C@@H]1[C@H](C2)N(C)CC3 [dextromethorphan],0.17% (inactive)
20,CC[C@@]1(O)C(=O)OCc2c1cc1n(c2=O)Cc2cc3ccccc3nc2-1 [camptothecin],-1.27% (inactive)
